Data published in PubChem BioAssay AID623959 (National Center for Advancing Translational Sciences (NCATS), 2012).
In all, about 1,400 compounds went through this assay and fewer than 10 were called active. About 8% were inconclusive and are not listed. The call rests on the fitted dose curve; in most records, active means well fitted curve in the direction sought with a large enough effect; inconclusive means small, poorly fitted or top-dose-only effect, or another doubt; inactive means no such curve, though single readings can be large or run the other way. The list is a sample of the results.

molecular target: Transient receptor potential cation channel subfamily V member 1 (Homo sapiens) (UniProt Q8NER1); test: qHTS Assay for Compounds that Act as Potentiators of the Vanilloid Receptor 1: Hit Validation; details: TRPV1-expressing cells, Fluo-8 calcium influx, capsaicin EC20; series mostly up to 42.1 µM; activity change, positive = potentiation: at the top concentration; further: % of control where 0% means no effect
Sequence (Q8NER1 whole entry, looked up): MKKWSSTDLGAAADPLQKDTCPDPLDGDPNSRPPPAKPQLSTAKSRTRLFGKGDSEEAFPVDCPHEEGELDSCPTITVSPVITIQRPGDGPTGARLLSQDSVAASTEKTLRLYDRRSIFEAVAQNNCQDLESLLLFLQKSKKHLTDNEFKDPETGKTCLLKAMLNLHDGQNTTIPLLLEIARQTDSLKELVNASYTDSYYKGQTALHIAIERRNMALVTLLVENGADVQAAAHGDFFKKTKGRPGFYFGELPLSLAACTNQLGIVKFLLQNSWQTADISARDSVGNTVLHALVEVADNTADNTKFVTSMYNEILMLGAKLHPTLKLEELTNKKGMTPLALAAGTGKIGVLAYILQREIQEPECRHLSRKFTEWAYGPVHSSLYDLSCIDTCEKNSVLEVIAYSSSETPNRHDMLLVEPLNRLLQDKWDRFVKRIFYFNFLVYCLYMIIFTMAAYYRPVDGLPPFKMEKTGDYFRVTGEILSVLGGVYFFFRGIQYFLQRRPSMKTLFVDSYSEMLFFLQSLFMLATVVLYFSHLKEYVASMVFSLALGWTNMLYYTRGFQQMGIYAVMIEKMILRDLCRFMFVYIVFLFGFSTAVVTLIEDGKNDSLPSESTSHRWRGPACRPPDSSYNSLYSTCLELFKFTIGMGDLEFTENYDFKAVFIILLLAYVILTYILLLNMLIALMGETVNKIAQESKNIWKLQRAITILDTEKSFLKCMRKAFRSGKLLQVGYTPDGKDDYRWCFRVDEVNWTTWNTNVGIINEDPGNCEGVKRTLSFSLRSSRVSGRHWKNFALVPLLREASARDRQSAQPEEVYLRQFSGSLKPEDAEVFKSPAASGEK
Excerpt: The transient receptor potential ion channel, family V, number 1, (TRPV1) is one of the most important molecular transducers of painful stimuli and a potential target for analgesic drug development. Although recent clinical trials with orthosteric antagonists have not produced a successful drug because of a hyperthermia side effect and their tendency to block thermal noxious pain, this ion channel is undeniably well placed in the pain pathway, and the idea of blocking pain signals before they enter the CNS is an excellent concept and of proven efficacy when TRPV1 agonists are used. We propose a new approach involving allosteric modulation to impose an activity-dependent constraint within the context of inflammation and tissue damage that would alter the responsiveness of the channel in a way that an orthosteric vanilloid antagonist cannot achieve. We believe that the allosteric modulator approach has not been explored for this target. The main goal of this proposal is to identify additional, new, potent allosteric modulators of TRPV1 that can be used to investigate TRPV1 function. Our recent report provides evidence of proof of concept, but the compounds are just at the edge of utility in terms of potency. […] The question of whether they can be used as analgesic agents is complex, but if suitable compounds are identified then testing for analgesic properties will be conducted. Compounds identified as agonists were re-tested in the primary screen for hit validation. NIH Chemical Genomics Center [NCGC] NIH Molecular Libraries Probe Centers Network [MLPCN] MLPCN Grant: MH089480 Assay Submitter (PI): Michael Iadarola, National Institute of Dental and Cranofacial Research
Upon TRPV1 activation in TRPV1 cells, the channel opens and extracellular cations flow through the channel into the cytosol. A calcium binding dye (Fluo-8) becomes fluorescent when bound to calcium. This dye is pre-loaded into cells and is used as a marker for calcium influx. The amount of accumulated calcium is precisely quantified using the FDSS kinetic reader and the calcium dye. For the HTS assay, freshly prepared cells are plated at a density of 2000/well in 3 ul medium in 1536-well plates and cultured overnight at 35.5C. Cells will be loaded with 1 ul of the homogeneous calcium dye (ABD Bioquest) at room temperature for 40 to 90 minutes. Plates will be loaded into the FDSS kinetic reader and a 1 sec / cycle for 10 second baseline signal will be measured. Compound library will then be added with a pintool at 23 nl and measured kinetically for 3 minutes. This portion of the read is considered the agonist portion of the screen. Following the 3 minutes of incubation, an on board pipettor will deliver 1 ul of capsaicin for a final concentration equal to the EC20. Signal will be measured kinetically for an additional 2 minutes. This portion of the read is considered the allosteric enhancer portion of the screen. The FDSS reader has a standard filter set capable of measuring calcium bound Fluo-8 (ex=480 and em=520 nm).

Activity change, positive = potentiation, inactive:
CCOc1ccc(NS(=O)(=O)c2ccc(OCC(=O)NCCCOC)cc2)cc1 2.17%
CCCCC(=O)Nc1ccc(C(=O)Nc2ccc(S(=O)(=O)N3CCCC3)cc2)cc1 -8.84%
Cc1cccc(C)c1OCC(=O)Nc1cccc(S(=O)(=O)N2CCCC2)c1 -3.66%
Cc1cccc(-n2c(=O)[nH]c3c(C(N)=O)nc(CC(C)C)nc32)c1 0.951%
Cc1cccc(NC(=S)NCC(c2cccnc2)N(C)C)c1C (stereo not drawn) 5.7%
COc1cc(C)nc(-c2csc(C)n2)n1 7.2%
CCOC(=O)N/N=C1\CCS(=O)(=O)c2ccc(Cl)cc21 4.78%
CCCCn1c(=O)[nH]c(=O)c2c1nc(-c1ccc(OC)c(Br)c1)n2CC(C)C -3.67%
COc1ccc(CNC(=O)CCSc2ccc(F)cc2)cc1OC -34.4%
COc1ccccc1Nc1ncnc2c1cnn2-c1cccc(C)c1 -37.7%
COc1ccc(CNC(=O)C2(CC3CC(c4ccccc4)=NO3)CCN(C(=O)C3CCCC3)CC2)cc1 (stereo not drawn) -5.73%
CCn1c(Cc2c(C)[nH]c3ccccc23)nnc1SCC(=O)NCc1ccccc1 12.1%
CCN(CC)S(=O)(=O)c1ccc(/C=C/C(=O)Nc2cccc(F)c2)cc1 -36.7%
Cn1nc(CC(=O)Nc2ccc3c(c2)OCCO3)c2ccccc2c1=O 4.52%
CN(c1ccccc1)S(=O)(=O)c1ccc(Cl)c(C(=O)NCCc2c[nH]c3ccccc23)c1 -6.03%
Cc1ccc(NC(=O)CCS(=O)(=O)c2ccc3c(c2)NC(=O)C(C)S3)cc1Cl (stereo not drawn) 1.02%
CC(C)(C)c1ccc(C(=O)NNC(=O)C2CCCCC2)cc1 -33.1%
Cc1sc2ncn(CC(=O)Nc3cccc(S(N)(=O)=O)c3)c(=O)c2c1-c1ccccc1 -4.7%
CCC(C)Sc1cccc(-c2nc3ccc(Cl)cn3c2NCc2ccccc2)c1 (stereo not drawn) -38.7%
CCc1ccc(/C=N/NC(=O)c2c[nH]c3ccccc23)s1 -39%
COC(=O)C(C(=O)Nc1nc2ccccc2s1)C1CCCC1 (stereo not drawn) -7.89%
CC(=O)NS(=O)(=O)c1ccc(NC(=O)CC(C)c2ccccc2)cc1 (stereo not drawn) -3.07%
CCOC(=O)C1=C(O)C(=O)N(CCCn2ccnc2)C1c1ccc(C)cc1 (stereo not drawn) 6.89%
O=S(=O)(c1ccc2c(c1)OCCO2)N1CCN(c2cccc(Cl)c2)CC1 4.01%
COC(=O)CCC(=O)OC1(C)C(=O)C=C2C=C(C3CC3)N(c3ccccc3)C=C2C1=O (stereo not drawn) -6.19%
CCOC(=O)c1c(C)c(C(=O)NCC2CCCO2)c(C)n1C (stereo not drawn) -7.81%
Nn1c(Cc2ccccc2)nc2cc(Cl)ccc2c1=O -8.59%
Cc1ccc2c(c1)[C@H]1[C@H](CO2)[C@H](c2ccccc2)[C@]2(C)C(=O)Nc3cc(Cl)ccc3C(=O)N12 3%
Cc1ccc(S(=O)(=O)NCC(c2cccnc2)N2CCOCC2)cc1 (stereo not drawn) -3.52%
NNC(=O)C1COc2cc3ccccc3cc2O1 (stereo not drawn) -31.3%
O=C(O/N=C1\CCS(=O)(=O)c2sccc21)c1c(F)cccc1F 6.48%
Cc1c(Cl)ccc2sc(NC(=O)c3ccco3)nc12 -36%
O=[N+]([O-])C1C(c2ccccc2)=NOC1c1ccccc1O (stereo not drawn) -9.52%
C(=N\Nc1nn2cnnc2c2ccccc12)/c1ccco1 -9.75%
Cc1cc(C)c(NS(=O)(=O)c2ccc(NC(=O)CCC(=O)O)cc2)c(C)c1 -6.46%
CCCCCC(=O)NC(NC(=S)N1CCOCC1)C(Cl)(Cl)Cl (stereo not drawn) -38.2%
COCCNC(=O)CSc1nc2ccccc2c(=O)n1CC1CCCO1 (stereo not drawn) 0.611%
COc1ccc(NC(=O)CCCSc2nc(-c3ccco3)cc(C(F)(F)F)n2)cc1OC -38.7%
CCOc1ccc(-c2cccc(NS(=O)(=O)c3cc([N+](=O)[O-])ccc3Cl)c2)nn1 2.27%
CC(=O)c1cccc(NC(=O)N2C3CCC2CC(NC(=O)Nc2ccccc2)C3)c1 (stereo not drawn) 4.86%
COc1ccc(C(=O)Nc2ccc3ncccc3c2)cc1 -33.5%
CC(=O)c1cccc(NC(=S)NCCc2ccc(Cl)cc2)c1 -37.8%
Cc1c(N=c2scc(-c3ccccc3)n2C)c(=O)n(-c2ccccc2)n1C 4.71%
CCO[C@H]1OC(C(=O)NC2CC2)=C[C@@H](c2c[nH]c3ccccc23)[C@@H]1CCCO -2.5%
Cc1oc(-c2cccs2)nc1CS(=O)CC(=O)NCCc1ccccc1 (stereo not drawn) -3.43%
CC(C)C[C@H](NC(=O)c1nc[nH]c1C(=O)N1CCC(C)CC1)C(=O)OCc1ccccc1 -10.6%
CCC(=O)N(CCc1ccccc1)Cc1cc2cccc(C)c2[nH]c1=O -38.2%
O=C(NNC(=O)c1cccc(O)c1)Nc1ccc([N+](=O)[O-])cc1 3.43%
COc1ccc(C(=O)Nc2ccc3ccccc3c2)cc1 -32.9%
Cc1ccc(NC(=O)c2cc(S(=O)(=O)N3CCOCC3)ccc2F)c(C)c1 -31.2%
O=C(N/N=C/c1cccnc1)c1ccc2c(c1)OCO2 -7.94%
CC(C)(C)OC(=O)NCCCC[C@H](NC(=O)c1nc[nH]c1C(=O)NCc1ccc(CNC(=O)OC(C)(C)C)cc1)C(=O)OC(C)(C)C 0.195%
CCN1C(=O)[C@@H]2[C@H](C1=O)[C@@H]1C(=O)Nc3ccccc3C(=O)N1[C@@H]2c1ccc(Br)cc1 2.73%
